Results: PubChem BioAssay
For some assays here: Potency and affinity values are given separately. Calls of active or inactive are those of the source. Unless noted, the rule behind the calls is not given here.

Assays:
[1] = antimalarial activity against Dd2 strain (AID 2302;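 active = growth inhibition above 50% at the single 2 µM test dose, taken to imply half-maximal potency below 2 µM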;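 note: 0% = DMSO untreated growth and 100% = chloroquine plus artemisinin killed control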); conditions: P. falciparum Dd2 in RBCs, LDH growth readout, 72 h; at 2 µM; active compounds read high
[2] = human hepatoma cell viability loss – ATP luminescence, cytotoxicity control for P. falciparum antimalarial project, primary screen (AID 2303;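 active = inhibition above 50%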;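 note: 0% = DMSO wells and 100% = digitonin-killed cells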); conditions: HepG2 viability, 24-48 h, at 10 µM, active compounds read high
[3] = target: L-lactate dehydrogenase (Plasmodium falciparum (isolate CDC / Honduras)) (UniProt Q27743); assay: PfLDH activity inhibition – cell lysate, 3D7 strain, counter-screen for P. falciparum growth inhibition project (AID 2304);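 note: 0% = vehicle and 100% = reference inhibitor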; conditions: P. falciparum 3D7 crude extract, LDH APAD/NBT absorbance; at 2 µM; active compounds read high
[4] = inhibition of 3D7 malaria parasite growth – strain 3D7 (AID 2306);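 note: 0% = DMSO wells and 100% = chloroquine plus artemisinin control wells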; conditions: P. falciparum 3D7 erythrocytic growth, LDH absorbance, 72 h; at 2 µM; active compounds read high
[5] = target: Calcium-dependent protein kinase 1 (Plasmodium falciparum (isolate 3D7)) (UniProt P62344); assay: PfCDPK1 kinase inhibitors, biochemical, TCAMS library (AID 1159585; cut-off not given, nearly all actives have IC50 up to about 0.98 µM;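 note: inhibitors leave more ATP so luminescence rises with inhibition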); conditions: recombinant PfCDPK1, Kinase-Glo ATP depletion luminescence
[6] = target: Plasmodium falciparum protein kinase 6 (PK6, PF3D7_1337100) (UniProt Q8IDW1); assay: PfPK6 kinase inhibitors, biochemical, TCAMS library (AID 1159586); conditions: recombinant PfPK6, Kinase-Glo ATP depletion luminescence
[7] = target: Protein kinase 7 (PK7), Plasmodium falciparum 3D7 (PF3D7_0213400) (UniProt Q7YTF7); assay: inhibition of Plasmodium PK7 catalytic activity – biochemical, TCAMS antimalarial set, Kinase-Glo luminescence (AID 1159587); conditions: recombinant PfPK7, Kinase-Glo ATP depletion luminescence
[8] = target: Calcium-dependent protein kinase 4 (Plasmodium falciparum (isolate 3D7)) (UniProt Q8IBS5); assay: PfCDPK4 kinase inhibitors, biochemical, TCAMS library (AID 1159588; cut-off not given, nearly all actives have IC50 up to about 0.91 µM); conditions: recombinant PfCDPK4, Kinase-Glo ATP depletion luminescence
Sequence of Calcium-dependent protein kinase 4 (Plasmodium falciparum (isolate 3D7)) (Q8IBS5 whole entry, looked up): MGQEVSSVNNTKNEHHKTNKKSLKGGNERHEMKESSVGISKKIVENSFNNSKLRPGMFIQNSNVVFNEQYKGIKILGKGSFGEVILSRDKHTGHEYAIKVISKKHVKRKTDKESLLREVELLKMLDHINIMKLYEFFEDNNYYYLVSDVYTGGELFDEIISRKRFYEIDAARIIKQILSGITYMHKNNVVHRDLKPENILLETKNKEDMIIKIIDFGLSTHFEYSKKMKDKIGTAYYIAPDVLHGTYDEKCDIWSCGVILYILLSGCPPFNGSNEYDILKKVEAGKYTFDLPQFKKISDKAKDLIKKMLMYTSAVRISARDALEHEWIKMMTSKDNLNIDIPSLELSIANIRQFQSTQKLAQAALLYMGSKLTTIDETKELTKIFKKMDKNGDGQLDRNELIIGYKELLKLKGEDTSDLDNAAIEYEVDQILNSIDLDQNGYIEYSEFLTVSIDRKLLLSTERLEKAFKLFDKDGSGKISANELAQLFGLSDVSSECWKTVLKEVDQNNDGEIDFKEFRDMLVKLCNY

Sequence of Plasmodium falciparum protein kinase 6 (PK6, PF3D7_1337100) (Q8IDW1 1-305): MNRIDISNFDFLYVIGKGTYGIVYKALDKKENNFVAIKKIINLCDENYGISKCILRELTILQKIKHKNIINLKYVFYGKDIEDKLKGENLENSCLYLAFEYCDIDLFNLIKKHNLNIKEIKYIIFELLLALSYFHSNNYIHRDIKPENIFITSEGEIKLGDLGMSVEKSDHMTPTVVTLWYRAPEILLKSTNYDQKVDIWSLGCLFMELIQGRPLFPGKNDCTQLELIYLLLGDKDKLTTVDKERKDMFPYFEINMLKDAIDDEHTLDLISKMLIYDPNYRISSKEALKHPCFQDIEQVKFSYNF
Sequence of L-lactate dehydrogenase (Plasmodium falciparum (isolate CDC / Honduras)) (Q27743 whole entry, looked up): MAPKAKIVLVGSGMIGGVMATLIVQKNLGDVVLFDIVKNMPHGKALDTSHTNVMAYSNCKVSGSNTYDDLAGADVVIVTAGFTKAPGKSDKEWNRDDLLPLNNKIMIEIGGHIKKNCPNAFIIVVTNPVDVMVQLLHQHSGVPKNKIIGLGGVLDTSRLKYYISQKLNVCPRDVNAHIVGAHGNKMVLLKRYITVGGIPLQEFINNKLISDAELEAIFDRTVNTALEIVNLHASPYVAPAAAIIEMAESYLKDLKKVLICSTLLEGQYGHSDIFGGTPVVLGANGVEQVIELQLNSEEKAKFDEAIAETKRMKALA
Sequence of Calcium-dependent protein kinase 1 (Plasmodium falciparum (isolate 3D7)) (P62344 whole entry, looked up): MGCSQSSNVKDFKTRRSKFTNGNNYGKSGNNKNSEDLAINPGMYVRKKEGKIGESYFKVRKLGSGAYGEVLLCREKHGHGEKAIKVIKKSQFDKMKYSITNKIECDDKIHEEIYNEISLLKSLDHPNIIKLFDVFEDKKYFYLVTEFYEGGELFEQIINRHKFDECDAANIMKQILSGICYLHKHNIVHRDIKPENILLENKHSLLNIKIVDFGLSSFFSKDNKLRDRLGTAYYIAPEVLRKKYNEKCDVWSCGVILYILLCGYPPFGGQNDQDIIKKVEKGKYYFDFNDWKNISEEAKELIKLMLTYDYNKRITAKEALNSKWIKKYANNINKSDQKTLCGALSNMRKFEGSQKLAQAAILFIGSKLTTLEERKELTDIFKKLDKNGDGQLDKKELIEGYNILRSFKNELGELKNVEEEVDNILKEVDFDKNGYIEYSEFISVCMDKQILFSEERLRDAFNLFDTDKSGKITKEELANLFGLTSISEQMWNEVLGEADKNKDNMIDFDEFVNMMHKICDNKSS
Sequence of Protein kinase 7 (PK7), Plasmodium falciparum 3D7 (PF3D7_0213400) (Q7YTF7 1-343): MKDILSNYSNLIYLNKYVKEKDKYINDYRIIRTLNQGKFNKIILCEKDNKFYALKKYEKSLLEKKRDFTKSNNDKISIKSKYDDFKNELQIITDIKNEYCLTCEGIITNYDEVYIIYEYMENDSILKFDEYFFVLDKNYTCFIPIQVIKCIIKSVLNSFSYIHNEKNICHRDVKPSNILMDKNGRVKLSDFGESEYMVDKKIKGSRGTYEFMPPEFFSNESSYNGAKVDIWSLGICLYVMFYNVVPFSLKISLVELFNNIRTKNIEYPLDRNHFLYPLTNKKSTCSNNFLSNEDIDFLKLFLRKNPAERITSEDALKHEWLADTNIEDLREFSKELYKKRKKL

O=C(/C=C/c1ccc(Cl)c(Cl)c1)N1CCC(CN2CCC(c3c[nH]c4ccncc34)CC2)CC1
active: growth inhibition [1] 72% | growth inhibition [4] 101%
inactive: inhibition [2] 44% | inhibition [3] 0% | outcome [5] | outcome [6] | outcome [7] | outcome [8]

CN(C)CCCOc1ccc(CN2CC[C@H](NC(=O)c3ccc(Cl)c(Cl)c3)C2)cc1Cl
inactive: growth inhibition [1] 35% | inhibition [3] 1% | outcome [5] | outcome [6] | outcome [7] | outcome [8]
active: inhibition [2] 65% | growth inhibition [4] 100%

COc1ccc(S(=O)(=O)N(CC(=O)NN=C(C)c2cccs2)c2cc(C)cc(C)c2)cc1OC
active: growth inhibition [4] 97%
inactive: growth inhibition [1] 43% | inhibition [2] 12% | inhibition [3] -1% | outcome [5] | outcome [6] | outcome [7] | outcome [8]

O=C(NC1CCCCN(Cc2ccc3c(c2)OCCO3)C1)c1cc(-c2ccccc2F)cs1 (stereo not given)
inactive: growth inhibition [1] 19% | inhibition [2] 8% | inhibition [3] 1% | outcome [5] | outcome [6] | outcome [7] | outcome [8]
active: growth inhibition [4] 92%

O=S(=O)(NCCN1CCCC1)c1ccc(-c2ccccc2CNC2Cc3ccccc3C2)cc1
active: growth inhibition [1] 67% | growth inhibition [4] 95%
inactive: inhibition [2] 19% | inhibition [3] -9% | outcome [5] | outcome [6] | outcome [7] | outcome [8]

COc1ccc(CN=C(N)Nc2nc(-c3ccc(OCCCn4ccnc4)cc3)cs2)cc1
inactive: inhibition [2] 15% | inhibition [3] -5% | outcome [5] | outcome [6] | outcome [7] | outcome [8]
active: growth inhibition [1] 67% | growth inhibition [4] 100%

Cc1cccc2[nH]c(-c3ccc(-c4cccc(NC(=O)C(C)CN(C)C)c4)cc3)nc12 (stereo not given)
inactive: inhibition [2] 20% | inhibition [3] 1% | outcome [5] | outcome [6] | outcome [7] | outcome [8]
active: growth inhibition [1] 61% | growth inhibition [4] 99%

COc1ccc(C2C(C(=O)Nc3cc(Cl)c(OC)cc3OC)c3ccccc3C(=O)N2C)cc1 (stereo not given)
active: growth inhibition [1] 98% | growth inhibition [4] 101%
inactive: inhibition [2] 14% | inhibition [3] 4% | outcome [5] | outcome [6] | outcome [7] | outcome [8]

Cc1nc2nc(N)nc(N)c2c(C)c1Cc1cccc(C#N)c1
active: inhibition [2] 64% | growth inhibition [4] 97%
inactive: growth inhibition [1] 1% | inhibition [3] 1% | outcome [5] | outcome [6] | outcome [7] | outcome [8]

CN(C)C(=NCCCCCCN=C(NC(N)=NCc1ccc(Cl)c(Cl)c1)N(C)C)NC(N)=NCc1ccc(Cl)c(Cl)c1
inactive: inhibition [2] 20% | inhibition [3] -9% | outcome [5] | outcome [6] | outcome [7] | outcome [8]
active: growth inhibition [1] 99% | growth inhibition [4] 93%

COc1ccc(-c2cc(-c3ccc(S(C)(=O)=O)cc3)cnc2N)cn1
active: growth inhibition [1] 99% | growth inhibition [4] 94%
inactive: inhibition [2] 5% | inhibition [3] 0% | outcome [5] | outcome [6] | outcome [7] | outcome [8]

CC(=O)Nc1nc(C(=O)Nc2ccc(-c3ccc(-c4nc5ccccc5[nH]4)cc3)cc2)cs1
inactive: inhibition [2] 38% | inhibition [3] -5% | outcome [5] | outcome [6] | outcome [7] | outcome [8]
active: growth inhibition [1] 53% | growth inhibition [4] 100%

Cc1ccc(Nc2nc(C)cc(Nc3cccc(C#N)c3)n2)cc1
active: growth inhibition [1] 96% | growth inhibition [4] 101%
inactive: inhibition [2] 14% | inhibition [3] 4% | outcome [5] | outcome [6] | outcome [7] | outcome [8]

S=C(NCCCCCN1CCC(c2c[nH]c3ccccc23)CC1)Nc1cccc(I)c1
inactive: growth inhibition [1] 14% | inhibition [3] -3% | outcome [5] | outcome [6] | outcome [7] | outcome [8]
active: inhibition [2] 69% | growth inhibition [4] 99%

Cc1ccccc1C1CCN(c2ccc(C(=O)Nc3ccc(F)cc3)cn2)CC1
inactive: inhibition [2] 45% | inhibition [3] -1% | outcome [5] | outcome [6] | outcome [7] | outcome [8]
active: growth inhibition [1] 96% | growth inhibition [4] 96%

Cc1cc(OCC(=O)Nc2ccc(-c3nc4ccccc4[nH]3)cc2)cc(C)c1Cl
inactive: growth inhibition [1] 0% | inhibition [2] 5% | inhibition [3] -1% | outcome [5] | outcome [6] | outcome [7] | outcome [8]
active: growth inhibition [4] 99%

CCc1ccc(C2CCN(CCCCNC(=O)c3ccc(NC(=O)c4ccc(Cl)cc4)cc3)CC2)c(OC)c1
inactive: inhibition [2] 26% | inhibition [3] -6% | outcome [5] | outcome [6] | outcome [7] | outcome [8]
active: growth inhibition [1] 80% | growth inhibition [4] 101%

COc1ccc(Cl)cc1N1CCN(CCCNC(=O)c2ccc(-c3nc4cc(Cl)c(F)cc4[nH]3)cc2)CC1
inactive: inhibition [2] 3% | inhibition [3] 6% | outcome [5] | outcome [6] | outcome [7] | outcome [8]
active: growth inhibition [1] 98% | growth inhibition [4] 101%

COc1ccc2nccc([C@@H](O)CN3CCC(NC(=O)c4ccc(-c5ccc(C#N)cc5)cc4)CC3)c2c1
inactive: inhibition [2] 42% | inhibition [3] 4% | outcome [5] | outcome [6] | outcome [7] | outcome [8]
active: growth inhibition [1] 91% | growth inhibition [4] 101%

N#Cc1ccc2c(c1)CCN(CCC1CCC(NC(=O)Nc3cnc4ccccc4c3)CC1)C2 (stereo not given)
active: growth inhibition [4] 93%
inactive: growth inhibition [1] 9% | inhibition [2] 14% | inhibition [3] 6% | outcome [5] | outcome [6] | outcome [7] | outcome [8]

COc1ccc(NC(=O)/C=C/c2ccccc2Cl)cc1OCCN1CCC(c2nc3ccccc3[nH]2)CC1
inactive: growth inhibition [1] 16% | inhibition [2] 35% | inhibition [3] -6% | outcome [5] | outcome [6] | outcome [7] | outcome [8]
active: growth inhibition [4] 92%

CNC(=O)c1[nH]c(-c2ccccc2)nc1NC(C)=O
active: growth inhibition [4] 100%
inactive: growth inhibition [1] -2% | inhibition [2] -3% | inhibition [3] -2% | outcome [5] | outcome [6] | outcome [7] | outcome [8]

COc1cccc(C(=O)Nc2nonc2-c2ccc(OC)c(OC)c2)c1
inactive: inhibition [2] 7% | inhibition [3] -8% | outcome [5] | outcome [6] | outcome [7] | outcome [8]
active: growth inhibition [1] 50% | growth inhibition [4] 97%

Cc1ccc(CON2C(N)=NC(N)=NC2(C)C)cc1C
inactive: inhibition [3] -9% | outcome [5] | outcome [6] | outcome [7] | outcome [8]
active: growth inhibition [1] 88% | inhibition [2] 64% | growth inhibition [4] 92%

O=C(Nc1ccc(Cl)cc1)Nc1ccc(-c2ccc(-c3nc4ccccc4[nH]3)cc2)cc1
inactive: inhibition [2] 47% | inhibition [3] 0% | outcome [5] | outcome [6] | outcome [7] | outcome [8]
active: growth inhibition [1] 99% | growth inhibition [4] 101%

Cc1cc(-c2ccc3c(c2)CC[C@@H](N[C@@H](C)c2ccccc2)C3)cnc1N
inactive: growth inhibition [1] 7% | inhibition [2] 3% | inhibition [3] -2% | outcome [5] | outcome [6] | outcome [7] | outcome [8]
active: growth inhibition [4] 98%

COc1c(C2CCN(CCCCNC(=O)c3ccc(-c4ccc(Cl)cc4)cc3)CC2)ccc2c1C(C)(C)CCC2(C)C
active: inhibition [2] 94% | growth inhibition [4] 95%
inactive: growth inhibition [1] 42% | inhibition [3] 1% | outcome [5] | outcome [6] | outcome [7] | outcome [8]

Cc1cccc(C(=O)Nc2ccnc(N3CCC(N(C)Cc4ccccc4)CC3)c2)c1
inactive: growth inhibition [1] 2% | inhibition [2] 12% | inhibition [3] -1% | outcome [5] | outcome [6] | outcome [7] | outcome [8]
active: growth inhibition [4] 93%

Nc1nccc(-c2ccc3c(/C=C/c4ccccc4)cnc(N)c3c2)n1
active: growth inhibition [1] 100% | growth inhibition [4] 101%
inactive: inhibition [2] 32% | inhibition [3] 2% | outcome [5] | outcome [6] | outcome [7] | outcome [8]

CC1CCN(CC[C@H]2CCCN2S(=O)(=O)c2cccc(NC(=O)c3ccc(-c4ccccc4)cc3)c2)CC1
active: growth inhibition [4] 87%
inactive: growth inhibition [1] 36% | inhibition [2] 38% | inhibition [3] -6% | outcome [5] | outcome [6] | outcome [7] | outcome [8]

Cc1cc(N)c2cc(NC(=O)c3ccc4ccccc4c3)ccc2n1
inactive: inhibition [2] 33% | inhibition [3] 1% | outcome [5] | outcome [6] | outcome [7] | outcome [8]
active: growth inhibition [1] 99% | growth inhibition [4] 101%

O=[N+]([O-])c1ccc(Nc2nc(NN=Cc3cccc(O)c3)nc(N3CCCC3)n2)cc1
inactive: growth inhibition [1] 9% | inhibition [2] -6% | inhibition [3] -5% | outcome [5] | outcome [6] | outcome [7] | outcome [8]
active: growth inhibition [4] 88%

CC(=O)Nc1ccc(C(=O)Nc2cccc(-c3ccc(-c4nc5ccc(F)cc5[nH]4)cc3)c2)cn1
inactive: inhibition [2] 10% | inhibition [3] -6% | outcome [5] | outcome [6] | outcome [7] | outcome [8]
active: growth inhibition [1] 99% | growth inhibition [4] 99%

Cc1cccc(-c2ccc(NC(=O)Nc3ccc4nccc(N5CCN(C)CC5)c4c3)cc2C)n1
active: growth inhibition [1] 95% | growth inhibition [4] 101%
inactive: inhibition [2] 4% | inhibition [3] -3% | outcome [5] | outcome [6] | outcome [7] | outcome [8]

COc1ccc2nccc(NCC3(O)CCC(NCc4cc5c(cn4)OCCO5)CC3)c2n1 (stereo not given)
inactive: growth inhibition [1] 23% | inhibition [2] 15% | inhibition [3] -3% | outcome [5] | outcome [6] | outcome [7] | outcome [8]
active: growth inhibition [4] 99%

NC(N)=NN=Cc1c2ccccc2c(Cl)c2cc(Cl)ccc12
inactive: growth inhibition [1] 28% | inhibition [2] 26% | inhibition [3] -3% | outcome [5] | outcome [6] | outcome [7] | outcome [8]
active: growth inhibition [4] 97%

Cc1c(CNCCCNc2cc(=O)c3ccccc3[nH]2)sc(C(F)=C(F)F)c1Br
inactive: growth inhibition [1] 18% | inhibition [2] 7% | inhibition [3] -2% | outcome [5] | outcome [6] | outcome [7] | outcome [8]
active: growth inhibition [4] 94%

Cc1cc(N2CCCC2)nc(Nc2ccc(NC(=O)c3ccccc3F)cc2)n1
active: growth inhibition [4] 98%
inactive: growth inhibition [1] 44% | inhibition [2] 36% | inhibition [3] -3% | outcome [5] | outcome [6] | outcome [7] | outcome [8]

Cc1nc(N)nc(N)c1CCCOc1ccc(Br)cc1
inactive: growth inhibition [1] 5% | inhibition [2] 30% | inhibition [3] 1% | outcome [5] | outcome [6] | outcome [7] | outcome [8]
active: growth inhibition [4] 97%

COc1ccc(-c2ccc3c(-c4cccc(S(C)(=O)=O)c4)cnc(N)c3c2)cc1
inactive: growth inhibition [1] 12% | inhibition [2] 41% | inhibition [3] 2% | outcome [5] | outcome [6] | outcome [7] | outcome [8]
active: growth inhibition [4] 89%
